Pf growth 48h: P. falciparum growth inhibition at 48 hours (one generation); P. falciparum luciferase growth in erythrocytes, 48 h; Potency, µM (doses to about 28.7 µM), actives largely listed as inhibitors; 5.9% of 310,000 active; AID 504832
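A one-generation exposure of luciferase-tagged malaria parasites in RPMI 1640/Albumax erythrocyte culture, 37 C and 5% CO2. Inhibition is inferred from decreased luminescence after adding detection reagent.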
Shiga toxin inh: Shiga toxin inhibition | inhibition, % at 38.7 µM | Vero cells, Shiga toxin protein synthesis inhibition reporter | 9.2% of 290,000 active | AID 2315; in the data active means inhibition mostly above about 28%, no sharp cut-off; inactive means mostly below about 43%
Cycloheximide cs: affects cycloheximide protein synthesis inhibition readout, counter-screen | cell reporter, cycloheximide protein synthesis inhibition counterscreen | max response, % | 12% of 300,000 active | AID 2314; in the data active means max response mostly above about 13%, no sharp cut-off; inactive means mostly below about 14%; further: read at 38.3 µM for the half of the compounds with a filed dose
HCMV antiviral: blocks human cytomegalovirus replication | 4.5% of 410,000 active | activity change, negative = inhibition, % at 57.5 µM | AID 1259415 | HFF cells, HCMV-luciferase reporter, 72 h; active compounds read low; in the data active means activity change below about -60%; inconclusive means no clear call, values can overlap the other calls; inactive means above about -39%
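After 16 h attachment at 37C, HFF cells received test compound and HCMV-luciferase (1 PFU/cell); reporter luminescence read 72 h later, data normalized against buffer-only and known inhibitor Salinomycin.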
Pf growth 96h: inhibits malaria parasite growth, 96 h; AID 504834; Potency, µM (top dose mostly 28.7 µM), most hits filed as inhibitors; 6.9% of 320,000 active; P. falciparum luciferase reporter growth, 96 h
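Compounds incubated with erythrocytes infected by luciferase-expressing P. falciparum (2% hematocrit, 0.05% parasitemia final) for 96 hours, 37 C in 5% CO2. Growth inhibition scored as decreased luciferase luminescence.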
Numbers stand for hits; n = inactive; u = inconclusive; x = no result shown; [ ] = another dose, or the depositor's remark. Compounds with a hit are over-represented: about 20% of the library has one in this group of screens. Unless noted, the call rests on the fitted dose curve; in most records, active means well fitted inhibition curve with a large enough effect; inconclusive means small, poorly fitted or top-dose-only effect, or another doubt; inactive means no such curve, though single readings can be large or run the other way.

SMILES	Pf growth 48h	Shiga toxin inh	Cycloheximide cs	HCMV antiviral	Pf growth 96h
Cc1ccccc1-c1noc(-c2ccc(NCc3cccnc3)c([N+](=O)[O-])c2)n1	x	x	x	n	x
CC(=O)c1cc2c(cc1NC(=O)CSc1nc3ccccc3[nH]1)OCO2	n	n	n	x	n
CC(C)=CCc1c2c(c3occ(-c4ccc(O)cc4)c(=O)c3c1O)C=CC(C)(C)O2	u	n	n	-105.7	u
CCOC(=O)c1cc2c(ccn2C)n1Cc1ccc(C#N)cc1	n	n	n	n	4.1µM
Cn1cccc1C(=O)OCC(=O)c1cc2ccccc2o1	n	62	29	n	n
CC[C@]12c3[nH]c4cc(CCC(=O)N(C)C)ccc4c3CCN1C(=O)[C@@H](CC(=O)NCc1cccc(C(F)(F)F)c1)C[C@@H]2C(=O)N1CCN(C(=O)c2ccco2)CC1	x	x	x	n	x
COc1cc(C(=S)N2CCOCC2)cc(OC)c1OS(=O)(=O)c1ccc(C)cc1	n	n	n	n	n
COc1ccc(NC(=O)N2c3ccc(OC)cc3C(C)=CC2(C)C)cc1	n	n	n	n	n
N#C/C(=C/c1ccccc1)c1nn(CCO)c(N)c1C#N	n	27	27	n	n
Cc1ccc(OCCC(=O)N2CCN(c3ccc(O)cc3)CC2)cc1	n	n	n	u	n
O=C1N=c2ccccc2=C1c1sc(NS(=O)(=O)c2ccccc2)nc1O	n	n	n	n	n
N=C(N)SCc1ccc(Cl)cc1Cl	u	n	n	n	10.4µM
CCN(CC)CCCNC(=S)N1CCN(c2nc(-c3ccc(F)cc3)cs2)CC1	9.3µM	x	n	-97	n
OCC1(CCc2ccccc2)CCN(Cc2cc(Cl)ccc2O)CC1	n	n	n	n	n
CCCc1ccc(OCc2ccc(C(=O)N3CCSCC3)o2)cc1	n	156	86	n	n
CCOC(=O)c1sc(NC(=O)C2c3ccccc3Oc3ccccc32)c(C(=O)OCC)c1C	x	x	x	n	x
CC(C)N(C(=O)COc1ccc(Br)cc1Cl)C(C)C	n	n	n	n	u
O=C(CN1C(=O)c2ccccc2S1(=O)=O)NC(Nc1ccccc1F)C(Cl)(Cl)Cl (centres undefined)	n	n	n	-104.7	n
COc1ccc(NC(=O)Nc2nnc(C(C)C)s2)cc1	n	62	42	n	n
CN(CC(=O)Nc1ccccc1C(F)(F)F)C(=O)c1ccc(-c2ccc(Cl)cc2)o1	2.9µM	x	x	n	2.6µM
COc1ccccc1NC(=O)c1cn(-c2ccccc2)nc1-c1ccccc1	x	x	x	n	x
COc1ccc(NC(=O)CCl)cn1	8.28µM	n	n	x	10.4µM
Cc1cccc(/C=C/c2nc3ccccc3c(=O)[nH]2)c1	n	112	29	n	n
Cc1cc(C)n(-c2nc3ccccc3nc2Nc2ccc(Cl)c(Cl)c2)n1	x	x	x	n	x
FC(F)Sc1nc(-c2ccccc2)c(-c2ccccc2)n1C(F)F	n	n	n	n	3.29µM
SMILES	Pf growth 48h	Shiga toxin inh	Cycloheximide cs	HCMV antiviral	Pf growth 96h
COc1ccc(/C=N/NC(=O)c2ccc(O)cc2O)cc1CSc1ccccn1	n	64	40	n	u
Cc1cccc(C)c1NC(=O)CN(C)C(=O)Cc1cccc(C(F)(F)F)c1	u	31	n	n	n
COc1ccc(-c2nc(-c3ccncc3)no2)cc1OC	x	79	48	n	u
Cc1ncoc1C(=O)Nc1cccc(Cl)c1C	n	n	16.1	n	n
COc1ccc(CNc2ccc3c(c2)ncn3-c2ccccc2OC)cc1	14.7µM	n	n	u	13.1µM
O=[N+]([O-])c1ccc2nonc2c1Nc1ccccc1	n	n	23	n	n
Cc1ccc2nc(N3CCOCC3)c(C=O)cc2c1	n	n	25.7	n	n
CC(/C=C1\SC(=O)N(CCCC(=O)O)C1=O)=C\c1ccccc1	u	n	n	-89	5.9µM
Cc1noc(C)c1C(=O)Nc1nc(-c2ccccc2Cl)cs1	n	66	36	n	n
CCN(CC)CCn1c2c(c(SCC(=O)Nc3nc(C)cs3)nc1=O)CCCC2	u	x	x	-80.3	u
Cc1ccc(OC(C)C(=O)N2CCN(CCc3ccccn3)CC2)cc1C (centres undefined)	x	x	x	n	x
O=C1c2oc3ccc(Cl)cc3c(=O)c2C(c2ccco2)N1CCN1CCOCC1 (centres undefined)	8.28µM	n	n	n	u
Cc1[nH]n(-c2cccc3ccccc23)c(=O)c1/C=N/NC(=O)c1cccc([N+](=O)[O-])c1	u	n	n	-101	n
COc1ccccc1NC(=O)N1CCN(c2ncccn2)CC1	n	n	n	u	x
O=C(NNC(=O)C1CC=CCC1)c1cccc(Br)c1 (centres undefined)	x	x	x	n	x
Cc1ccccc1OCC(=O)Nc1ccc2nc(SCC(=O)N(C)c3ccccc3)sc2c1	x	x	x	n	x
CC(=O)c1sc2nc(C)cc(C)c2c1N	n	n	n	n	u
COc1ccc(NC(=O)c2cccc(Oc3ccccc3)c2)cn1	n	81	33	u	n
CC1=NN(/C(=N\c2nnc(C)s2)Nc2ccccc2)[C@H](c2cccc3ccccc23)S1	6.57µM	n	n	n	9.28µM
O=C(c1cn(-c2ccccc2)nc1-c1cccs1)N1CCN(c2ccc(F)cc2)CC1	u	n	n	n	9.28µM
COc1ccc(NC(=O)CSc2nc(N)c(NC(=O)c3cccs3)c(=O)[nH]2)cc1	n	n	n	n	n
C=CCNC(=S)/N=c1\sccn1C	n	n	15	n	n
CN(Cc1nccn1C)C(=O)C1CCC(=O)N(Cc2cccc(C(F)(F)F)c2)C1 (centres undefined)	n	n	n	n	n
CCN(C(=O)c1cccs1)c1nc(-c2ccc(OC)cc2)cs1	n	101	43	n	u
Cc1cc(Cl)ccc1OCc1cc(=O)n2c3c(sc2n1)CCCC3	x	x	x	n	x
SMILES	Pf growth 48h	Shiga toxin inh	Cycloheximide cs	HCMV antiviral	Pf growth 96h
O=C(CSc1nc2ccccc2nc1Cc1ccccc1)NCc1ccccc1Cl	x	x	x	n	x
O=C(CSc1ccc(-c2ccncc2)nn1)N1CCCCC1	n	n	n	n	u
COc1ccccc1NC(=O)NC1(C(=O)NCC2CCCO2)CCCCC1 (centres undefined)	n	n	n	n	n
CC(c1ccccc1F)n1cc(C(=O)NCc2ccncc2)nn1 (centres undefined)	n	n	n	n	0.522µM
NS(=O)(=O)c1ccc(N/C=C\C(=O)c2ccc3ccccc3c2)cc1	n	n	31	n	n
N#C/C(=C\c1ccc(-c2cc(Cl)ccc2Cl)o1)C(=O)Nc1ccccc1C(=O)O	x	x	x	n	x
O=C(O)c1cnc2[nH]c3ccccc3n2c1=O	n	n	n	n	n
CC(=O)Nc1ccc(N=Cc2c(O)c3ccccc3oc2=O)cc1	n	n	n	n	n
CCN(C(=O)COC(=O)c1c(NC(C)=O)sc(C)c1C)c1c(N)n(Cc2ccccc2)c(=O)[nH]c1=O	x	x	x	n	x
N#Cc1c(N)nc2c(c1-c1ccc(Br)s1)CCCC2	n	n	n	n	n
COc1ccc(NC(=O)C(=O)Nc2ccc3nc4n(c(=O)c3c2)CCCCC4)c(OC)c1	x	x	x	n	x
O=C(CSc1nnc(-c2cccc(Cl)c2)o1)Nc1ccc2c(c1)OCCO2	n	36	n	n	n
Cc1ccccc1-c1nnc(SCC(=O)c2c(N)n(C3CC3)c(=O)[nH]c2=O)o1	n	x	x	n	n
Cc1oc2c(c1C(=O)NCc1cccnc1)C(=O)c1ccccc1C2=O	u	n	n	x	0.15µM
CCOC(=O)N1CCc2c(sc3c2c(=O)n(-c2ccccc2C(F)(F)F)c(=O)n3Cc2ccccc2C)C1	x	x	x	-101	x
O=C(CN1C(=O)NC2(CCCC2)C1=O)NCc1ccccc1	x	x	x	n	x

Source: PubChem BioAssay (National Center for Advancing Translational Sciences (NCATS))
